EP2 mod = EP2 receptor (human) modulation. P43116. EP2-expressing cells, cAMP HTRF FRET, PGE2 co-stimulation. induction, % at 25 µM. 260,000 tested, 0.83% active;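 active = compounds whose cAMP rise, as percent of the full-agonist control response, exceeds 60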;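 also: rat C6 glioma line stably carrying human EP2 under a CMV promoter; the protocol text gives 20 µM as final concentration; 100% = response of wells given 1 µM PGE2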
PGE2 EP2 inh = inhibitors of human EP2 prostaglandin E2 receptor | C6 glioma cells expressing human EP2, cAMP TR-FRET; cells stimulated with saturating PGE2 | 260,000 tested, 0.52% active | AID 1422 | inhibition, % at 25 µM | P43116;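 active = percent inhibition above 40 after rounding to a whole number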;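 also: rat C6 glioma host cells with rolipram phosphodiesterase inhibitor present; the protocol text gives 20 µM as final concentration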
PG9 Ab binder = binds the HIV-1 gp120 antibody PG9; TR-FRET gp120-PG9 antibody binding; inhibition, % at 6.7 µM; 360,000 tested, 0.43% active; AID 624416; in the data active = inhibition above about 8.5%
SKN-1 block = C. elegans SKN-1 inhibition. C. elegans VP596 Pgst-4::GFP/RFP ratio, acrylamide-induced, 24 h. inhibition, % at 21.8 µM. 360,000 tested, 0.49% active. AID 624304;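 active = interference check ratio from 0.5 to 1.5 plus GFP to RFP signal ratio inhibition reaching or exceeding a fixed threshold, cut at about 30% in these data, passing the limit was not always enough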
Rev-erbA mod = Rev-erb alpha (human) modulation | Rev-erbα–FITC-DNA binding, fluorescence polarization, 90 min | activity, % at 10 µM | 370,000 tested, 0.79% active;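 active = activity above about 14%, limit read from the data; passing the limit was not always enough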;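 also: 0% = DMSO wells with 35 nM protein and 100% = DMSO wells with 750 nM protein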
Target sequence (P20393 whole entry, looked up): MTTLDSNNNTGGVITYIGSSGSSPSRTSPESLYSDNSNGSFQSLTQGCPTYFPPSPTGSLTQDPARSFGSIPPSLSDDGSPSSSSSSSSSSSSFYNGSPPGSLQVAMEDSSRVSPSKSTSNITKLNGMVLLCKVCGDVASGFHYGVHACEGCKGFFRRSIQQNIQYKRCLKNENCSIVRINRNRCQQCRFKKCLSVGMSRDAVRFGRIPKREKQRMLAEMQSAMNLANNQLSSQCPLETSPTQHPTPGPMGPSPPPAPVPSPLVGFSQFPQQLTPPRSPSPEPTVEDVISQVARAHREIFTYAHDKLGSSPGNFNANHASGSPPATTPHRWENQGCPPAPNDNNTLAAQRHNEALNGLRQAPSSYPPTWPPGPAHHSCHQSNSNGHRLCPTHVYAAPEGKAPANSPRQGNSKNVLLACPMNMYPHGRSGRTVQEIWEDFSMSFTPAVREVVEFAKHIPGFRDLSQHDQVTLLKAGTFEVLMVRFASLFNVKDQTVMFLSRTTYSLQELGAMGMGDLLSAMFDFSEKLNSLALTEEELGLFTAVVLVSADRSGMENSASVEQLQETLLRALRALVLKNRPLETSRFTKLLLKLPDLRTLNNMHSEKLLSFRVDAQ
RAM inhibit = yeast RAM network inhibition | S. cerevisiae dse1pr::URA3 reporter, 5-FOA growth OD615, 2 d; analog-sensitive cbk1-as2 kinase mutant strain | inhibition, % at 50 µM | 190,000 tested, 1.8% active;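 active = inhibition above a set limit, 3 SD over mean compound inhibition, cut at about 8.4% in these data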;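 also: 0% = DMSO-only wells with no growth and 100% = 10 µM 1-NA-PP1 full growth; inhibition rescues growth on 5-FOA so higher OD means more RAM inhibition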
RAM 5-FOA = restores 5-FOA growth of efflux-deficient yeast; 1,200 tested, under 10 active; max inhibition, %; S. cerevisiae efflux-deficient reporter strain, 5-FOA growth OD615, 2 days; shares compounds with RAM inhibit; AID 1305; call rule not given here;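 also: plate controls were vehicle for no effect and reference inhibitor for full effect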
The depositor's hits bear a star. An excerpt weighted towards active compounds, which were near 2.9% of everything screened.

For Cn1nc(-c2ccccc2)nc1-c1ccccc1 the results were PG9 Ab binder 0.8, SKN-1 block 20.0 and Rev-erbA mod -2.8.
`COc1ccc(/C=C/C(=O)Nc2cc(S(=O)(=O)N3CCCCC3)ccc2N2CCCCC2)cc1OC` gave EP2 mod 4.3, PGE2 EP2 inh 11.7, PG9 Ab binder -2.4, SKN-1 block 16.2, Rev-erbA mod -0.8, RAM inhibit 11.8* and RAM 5-FOA 13.1.
For COc1ccc(-c2c(C)nn3c(NCCCN4CCCC4=O)cc(C)nc23)cc1 the results were EP2 mod -43.9.
O=C(CSc1nc(-c2cccs2)cc(C(F)(F)F)n1)Nc1ccccc1F was read as EP2 mod -61.0 and PGE2 EP2 inh 19.4.
Cc1ccccc1NC(=O)c1c(C)nc(SCC(=O)OCc2ccccc2)c(C#N)c1-c1ccc(F)cc1 was read as EP2 mod 26.3, PGE2 EP2 inh 6.7, PG9 Ab binder -1.4, SKN-1 block -1.6, Rev-erbA mod 5.7 and RAM inhibit 4.0.
`Cc1sc(NC(=O)C2(C)CCCO2)nc1-c1cc2ccccc2oc1=O` (stereo not drawn) gave EP2 mod -33.3 and PGE2 EP2 inh 23.8.
For N#CC(c1ccc(F)cc1)c1ccc(C(=O)c2ccccc2)cc1 (stereo not drawn) the results were EP2 mod 1.7, PGE2 EP2 inh 8.7, PG9 Ab binder -0.1, SKN-1 block 30.0, Rev-erbA mod -5.8, RAM inhibit 16.5* and RAM 5-FOA 3.6.
`C=CCn1c(N2CCC(C(=O)NCc3cccc(F)c3)CC2)nc2ccccc21` gave EP2 mod -43.2.
`Cc1cc(C)nc(NS(=O)(=O)c2ccc(N/C=C\C(=O)c3ccc(Cl)cc3)cc2)n1` gave EP2 mod -30.1, PGE2 EP2 inh 14.6, PG9 Ab binder 1.1, SKN-1 block 10.5, Rev-erbA mod 5.6 and RAM inhibit 7.3.
CCC(C)N1C(=O)/C(=C/c2c(NCCCOC(C)C)nc3c(C)cccn3c2=O)SC1=S (stereo not drawn) was read as EP2 mod 20.1, PGE2 EP2 inh 4.9, PG9 Ab binder 1.9, SKN-1 block 71.0, Rev-erbA mod 21.5, RAM inhibit 18.4* and RAM 5-FOA 2.9.
For O=C(Nc1ccc(Cl)c(Cl)c1)c1ccc(Cn2cc(Cl)cn2)cc1 the results were EP2 mod -7.0, PGE2 EP2 inh 12.8, PG9 Ab binder 2.1, SKN-1 block 0.7, Rev-erbA mod -1.1, RAM inhibit 13.2* and RAM 5-FOA 2.3.
C[C@H](NC(=O)c1cc2cc(Cl)ccc2n1C)C(=O)N1CCC(C(=O)O)CC1 was read as PG9 Ab binder -1.4, SKN-1 block 10.0 and Rev-erbA mod -1.9.
`Cc1ccc(C)c(C(=O)COC(=O)c2cc([N+](=O)[O-])ccc2NCCO)c1` gave EP2 mod -2.0, PGE2 EP2 inh 5.8, PG9 Ab binder 1.7, SKN-1 block 7.3, Rev-erbA mod 1.7, RAM inhibit 13.3* and RAM 5-FOA 1.0.
Screening COc1ccc(C(=O)NCCNC(=O)c2ccc(OC)cc2)cc1 returned PG9 Ab binder 1.8, SKN-1 block 1.0 and Rev-erbA mod -5.9.
Screening Cc1ccc(C(=O)Nc2ccc(C(=O)O)cc2)cc1S(=O)(=O)NCc1ccccc1 returned EP2 mod 20.1, PGE2 EP2 inh 9.9, PG9 Ab binder -0.7, SKN-1 block 9.0, Rev-erbA mod -1.4, RAM inhibit 12.9* and RAM 5-FOA 3.3.
`Cc1ccc(NS(=O)(=O)c2ccc(C3CCCCC3)cc2)cc1` gave EP2 mod 8.0, PGE2 EP2 inh 2.6, PG9 Ab binder -0.4, SKN-1 block -6.4, Rev-erbA mod -2.5, RAM inhibit 13.5* and RAM 5-FOA 5.1.
COCCCn1c(SCC(=O)Nc2ccc(C)cc2C)nnc1-c1ccncc1 was read as EP2 mod -8.6 and PGE2 EP2 inh 2.3.
For O=C(CC12CC3CC(CC(C3)C1)C2)Nc1ccc(CN2CCOCC2)cc1 the results were EP2 mod -4.0 and PGE2 EP2 inh 11.3.
Screening COc1cccc(OC)c1C(=O)Nc1cccc(S(=O)(=O)Nc2ccccc2Cl)c1 returned PG9 Ab binder -1.4, SKN-1 block -9.9 and Rev-erbA mod 3.3.
Screening C=CCOC(=O)/C(=C/c1cccc2ccccc12)NC(=O)c1ccccc1 returned EP2 mod 27.5, PGE2 EP2 inh 10.0, PG9 Ab binder -1.8, SKN-1 block 12.7, Rev-erbA mod 1.7, RAM inhibit 41.8* and RAM 5-FOA 2.0.
For CCn1ccc(C(=O)Nc2sc3c(c2C(=O)OC)CCC3)n1 the results were PG9 Ab binder -1.2, SKN-1 block 6.9 and Rev-erbA mod -3.8.
`COc1ccccc1N1CCN(C(=O)c2ccc(-c3ccccc3)cc2)CC1` gave PG9 Ab binder -2.4, SKN-1 block 1.2 and Rev-erbA mod 0.4.
Clc1ccc(-c2nnc(CSc3nnc(-c4cccs4)o3)o2)cc1 was read as EP2 mod -9.3, PGE2 EP2 inh 7.9, PG9 Ab binder 0.2, SKN-1 block -6.8, Rev-erbA mod -6.9, RAM inhibit 13.2* and RAM 5-FOA 2.3.
For CCN(CC(O)CON=C1c2ccccc2-c2ccccc21)S(=O)(=O)c1ccc(C)cc1 (stereo not drawn) the results were EP2 mod -2.4, PGE2 EP2 inh 6.4, PG9 Ab binder -1.0, SKN-1 block 3.8, Rev-erbA mod 1.7, RAM inhibit 15.2* and RAM 5-FOA 7.9.
Screening N#C/C(=C\Nc1ccccc1SC(F)(F)F)c1nc(-c2ccccc2)cs1 returned EP2 mod 40.1, PGE2 EP2 inh 4.3, PG9 Ab binder 1.3, SKN-1 block 0.8, Rev-erbA mod -0.5, RAM inhibit 11.5* and RAM 5-FOA 2.8.
For COC(=O)c1cc(=O)n(Cc2ccc(F)cc2)c(=NCc2ccc(F)cc2)s1 the results were EP2 mod 45.7, PGE2 EP2 inh 5.4, PG9 Ab binder -0.1, SKN-1 block 4.4, Rev-erbA mod 0.4, RAM inhibit 13.6* and RAM 5-FOA 2.6.
Screening CC(=O)Nc1ccc(C(=O)CSc2nnc(-c3ccco3)n2C)cc1 returned EP2 mod -6.6 and PGE2 EP2 inh 7.7.
For CCOC(=O)c1c(NC(=O)CSc2nnc(-c3ccco3)o2)sc(C)c1C the results were EP2 mod -4.0, PGE2 EP2 inh 7.1, PG9 Ab binder -3.5, SKN-1 block 6.2, Rev-erbA mod 2.6, RAM inhibit 11.5* and RAM 5-FOA 3.9.
CCC(C)(C)NC(=O)CN(C(=O)c1snc(C(N)=O)c1N)c1ccc(C)cc1C was read as EP2 mod -25.9 and PGE2 EP2 inh 18.0.

Screening results (PubChem)
